Assay results from PubChem BioAssay (NCI).
This is part of a sample that, as a whole, favours compounds with a hit. Of some 83,000 tested, about 20% had one in any assay.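 Growth was measured after 48 h exposure to one concentration of compound in 96-well plates. Values under 10 count as active.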 Unmarked numbers belong to inactive results. The source made the active and inactive calls.

Assays:
Test in all cases: NCI-60 one-dose screen, 48 h (100 = growth as untreated, 0 = no growth, -100 = all killed)
MDA-MB-435 melanoma = conditions: 10 µM unless noted
SW-620 colon = conditions: 10 µM unless noted
MCF7 breast = conditions: 10 µM
HCT-116 colon = conditions: 10 µM unless noted
HCC-2998 colon = conditions: 10 µM unless noted
KM12 colon = conditions: 10 µM unless noted

SMILES | growth (MDA-MB-435 melanoma) | growth (SW-620 colon) | growth (MCF7 breast) | growth (HCT-116 colon) | growth (HCC-2998 colon) | growth (KM12 colon)
NCCNc1nc2ccc(F)cc2c2c(=O)c3cc(F)ccc3sc12 | 13.4% | -73.5% (active) | -15.2% (active) | -87.1% (active) | 14.8% | 17.8%
CC[C@]1(O)C[C@@H]2CN(CCc3c([nH]c4ccccc34)[C@@](C(=O)OC)(c3cc4c(cc3OC)N(C)[C@H]3[C@@](O)(C(=O)OC)[C@H](OC(C)=O)[C@]5(CC)C=CCN6CC[C@]43[C@@H]65)C2)C1 | -38% (active) | – | 10.6% | 7.92% (active) | 0.153% (active) | 8.64% (active)
O=c1oc2ccc(Cl)cc2c(=O)n1-c1ccc(Cl)cc1F | -5.48% (active) | 9.15% (active) | 0.727% (active) | 2.58% (active) | 10.7% | -9.11% (active)
COc1ccc(C2C3=C(COC3=O)N(CCO)c3cc4c(cc32)OCCO4)cc1 (centres undefined) | 1.1% (active) | 55.2% | – | 77.2% | 76.5% | 49%
O=c1oc2ccc(I)cc2c(=O)n1-c1ccc(Cl)cc1F | 1.42% (active) | 11.7% | 2.84% (active) | 7.44% (active) | 16.9% | 1.77% (active)
O=c1oc2ccc(Br)cc2c(=O)n1-c1ccc(F)cc1F | 2.57% (active) | – | 2.33% (active) | 4.49% (active) | 17.4% | 4.24% (active)
COc1ccc(/C=C/C(=O)c2c(C)nc3ccccc3c2/C=C/c2ccccc2)cc1O | 1.85% (active) | 19.4% | 18.2% | 12% | 82.4% | 35.6%
O=C(Nc1ccc(Cl)cc1F)c1cc(I)ccc1O | 18.5% | 27.4% | 47% | 21.2% | 81.6% | 62%
O=C(CCc1nnc2sc(-c3ccc(Cl)cc3Cl)nn12)c1nc2ncccc2[nH]1 | -31.2% (active) | -30.4% (active) | 6.03% (active) | -73.6% (active) | -71.6% (active) | -52.2% (active)
O=C(Nc1ccc(Br)cc1F)c1cc(F)ccc1O | -1.29% (active) | 10.2% | 3.43% (active) | 2.34% (active) | 17.8% | 0.627% (active)
O=c1oc2ccc(I)cc2c(=O)n1-c1ccc(I)cc1F | -4.7% (active) | – | 2.88% (active) | 2.66% (active) | 21% | -10.7% (active)
O=c1c2cc(F)cc(Cl)c2sc2c(Cl)nc3ccccc3c12 | 110% | 97.7% | 77.1% | 104% | 104% | 101%
O=C(Nc1ccc(F)cc1F)c1cc(Br)ccc1O | 0.167% (active) | 13.1% | -1.09% (active) | 1.66% (active) | 13.5% | -0.56% (active)
O=C(c1ccccc1)N(C(=S)NCCc1ccc(Cl)cc1)c1ccc(Cl)cc1 | 37.9% | 62.8% | 20.8% | 45.3% | 61.9% | 26.8%
Nc1n[nH]c2ccc([C@@H]3Nc4ccc5[nH]ncc5c4[C@H]4[C@H]5CCC(C5)[C@H]43)cc12 | -7.49% (active) | 22.2% | 18.7% | 9.49% (active) | 26.2% | 11.5%
Nc1cccc(Nc2cc(S(=O)(=O)O)c(N)c3c2C(=O)c2ccccc2C3=O)c1 | 109% | 104% | – | 108% | 120% | 105%
O=C(Nc1ccc(Br)cc1F)c1cc(Cl)ccc1O | -13.9% (active) | 11.7% | 0.423% (active) | -30.5% (active) | 9.31% (active) | -30.9% (active)

SMILES | growth (MDA-MB-435 melanoma) | growth (SW-620 colon) | growth (MCF7 breast) | growth (HCT-116 colon) | growth (HCC-2998 colon) | growth (KM12 colon)
O=c1oc2ccc(Br)cc2c(=O)n1-c1ccc(I)cc1F | -1.76% (active) | 10% | 1.41% (active) | 0.0693% (active) | – | -18% (active)
O=C(CCc1nnc2sc(COc3ccccc3)nn12)c1nc2ncccc2[nH]1 | 101% | 85.8% | 94.5% | 91.3% | 99.8% | 99.8%
O=C(Nc1ccc(Br)cc1F)c1cc(I)ccc1O | 4.78% (active) | 14.1% | 5.42% (active) | 5.43% (active) | 27.4% | 6.15% (active)
CC(C)C[C@H](C(=O)N[C@@H](C)C(N)=O)N1CC=CCN(O)S1(=O)=O | 119% [5 µM] | 103% [5 µM] | – | 109% [5 µM] | 110% [5 µM] | 109% [5 µM]
Nc1ccc(-c2nn3c(CCC(=O)c4nc5ncccc5[nH]4)nnc3s2)c(O)c1 | 97.2% | 90.1% | 84.7% | 86.7% | 69.4% | 98.5%
O=C(COc1cc(O)c2c(=O)cc(-c3ccccc3)oc2c1)Nc1ccccc1C(F)(F)F | 78% | 21.8% | 49.8% | 5.84% (active) | 90% | 68.5%
COc1c(B(O)O)cccc1-c1nc2ccc3[nH]ncc3c2c2c1C1CCC2C1 (centres undefined) | 65.8% | 34.3% | 61.8% | 20.5% | 110% | 25.3%
O=C1c2cc(I)ccc2Oc2cc([N+](=O)[O-])ccc2N1c1ccc(Cl)cc1F | 60.4% | 82.5% | 80.7% | 67.8% | 102% | 81.2%
O=C(Nc1ccc(I)cc1F)c1cc(F)ccc1O | -5.16% (active) | 7.82% (active) | 0.117% (active) | -6.74% (active) | 8.95% (active) | -11.4% (active)
CC1=C(C(=O)OCC2CCN(C(=O)OC(C)(C)C)CC2)[C@H](c2cccc(Br)c2)C2=C(CC(C)(C)CC2=O)N1 | 24.9% | 28.2% | 13.8% | 17.7% | 49.2% | 25%
Cc1ccc(NC2=CC(=O)C(=O)c3ccccc32)c(C)c1 | -77% (active) | 34.9% | – | -6.25% (active) | 29.1% | 46.4%
CN(CCc1ccccc1)C(=S)N(C(=O)c1ccc([N+](=O)[O-])cc1)c1ccc(Cl)cc1 | 85.9% | 75.3% | 33% | 67.3% | 110% | 49.6%
O=c1oc2ccc(-c3ccc(F)cc3F)cc2c(=O)n1-c1cccc(C(F)(F)F)c1 | 5.25% (active) | 12.6% | 3.59% (active) | 8.28% (active) | 22.9% | 3.37% (active)
O=C(COc1cc(O)c2c(=O)cc(-c3ccccc3)oc2c1)Nc1ccccc1 | 95.3% | 87.5% | 85.3% | 57.4% | – | 86.5%
O=C(CCN1C(=O)c2ccccc2C1=O)Nc1ccc(Cl)cc1 | 68.9% | 103% | 72.4% | 61.4% | 75.2% | 75%
O=c1oc2ccc(Cl)cc2c(=O)n1-c1ccc(F)cc1F | 3.09% (active) | 15.6% | 5.09% (active) | 7.6% (active) | 34% | 5.64% (active)
